Test results published in PubChem BioAssay.
The source made the active and inactive calls.

Tests used:
[1] = target: Albumin (Bos taurus) (UniProt P02769); experiment: bovine serum albumin binders on microarray, profiling panel, artefact control for SMM control protein annotation, biochemical, small-molecule microarray, Alexa647 label, 635/667 nm fluorescence (AID 1118); settings: BSA-A647 binding, fluorescence 635 nm, higher = more signal;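 further: score merges 667 nm emission intensity and signal-to-noise per printed compound spot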
Albumin (Bos taurus), sequence (P02769 whole entry, looked up): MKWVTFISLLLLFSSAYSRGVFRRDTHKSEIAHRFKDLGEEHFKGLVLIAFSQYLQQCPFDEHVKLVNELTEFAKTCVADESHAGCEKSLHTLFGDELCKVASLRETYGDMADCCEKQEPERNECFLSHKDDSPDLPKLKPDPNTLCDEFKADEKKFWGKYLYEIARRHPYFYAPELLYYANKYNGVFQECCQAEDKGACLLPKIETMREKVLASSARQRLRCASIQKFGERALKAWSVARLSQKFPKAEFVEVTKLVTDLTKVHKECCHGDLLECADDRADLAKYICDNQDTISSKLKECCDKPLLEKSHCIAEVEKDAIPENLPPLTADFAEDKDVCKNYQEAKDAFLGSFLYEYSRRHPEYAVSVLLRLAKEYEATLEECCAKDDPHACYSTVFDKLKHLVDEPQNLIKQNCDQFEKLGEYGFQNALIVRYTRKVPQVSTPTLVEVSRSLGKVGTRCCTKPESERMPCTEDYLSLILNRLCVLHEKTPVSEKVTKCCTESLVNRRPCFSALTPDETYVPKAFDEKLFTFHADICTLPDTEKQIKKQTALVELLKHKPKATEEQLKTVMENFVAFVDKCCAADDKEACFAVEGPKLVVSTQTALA

[2] = small-molecule microarray binders of probe aXIP, primary screen, biochemical, NeuroSMM set, 635/667 nm fluorescence (AID 1119); settings: higher = more signal, called active from +8 up or from −8 down;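 further: probe is the protein aXip251-270 applied at 1 µg/mL to compound-printed slides; binding of probe to printed compounds measured as 667 nm fluorescence plus signal to noise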
[3] = small-molecule binders of probe aNOTCH3, primary screen, biochemical, small-molecule microarray, 635/667 nm fluorescence (AID 1120); settings: higher = more signal;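 further: probe is a biotin-tagged antibody raised against NOTCH3 rather than NOTCH3 protein; score merges spot fluorescence near 667 nm with spot signal to noise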
[4] = small-molecule binders of probe aNOTCH2, primary screen, biochemical, small-molecule microarray, 635/667 nm fluorescence (AID 1121); settings: higher = more signal;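 further: score merges feature fluorescence read at 667 nm with its signal to noise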
[5] = target: Carbonic anhydrase 2 (Homo sapiens) (UniProt P00918); experiment: CAII small-molecule binders, profiling panel, biochemical, small-molecule microarray, Alexa647-labelled CAII (AID 1122); settings: CAII-A647 binding fluorescence, higher = more signal
[6] = COS7 lysate on small-molecule microarray, probe aHis, 635 nm (AID 1123); settings: COS7 cell lysate, fluorescence, higher = more signal;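 further: z-score combines 667nm fluorescence intensity with signal-to-noise per printed compound spot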
[7] = compound binding in COS7 lysate, probe aLAP1, primary screen, cell lysate, small-molecule microarray (AID 1124); settings: probe aLAP1, fluorescence, higher = more signal;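 further: lysate comes from COS7 cells expressing LAP1 and is applied at 0.3 µg/mL; score merges spot fluorescence near 667 nm with signal-to-noise over triplicate slides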
[8] = test system: Sam68 (KHDRBS1); experiment: Sam68 small-molecule binders, primary screen, biochemical, small-molecule microarray, 635 nm fluorescence (AID 1125); settings: small-molecule microarray binding, higher = more signal;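 further: score merges 667 nm channel intensity with signal to noise over triplicate slides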
[9] = test system: Chordin-like protein 2 (CHRDL2); experiment: CHRDL2 small-molecule binders, primary screen, biochemical, small-molecule microarray, 635 nm fluorescence (AID 1126); settings: small-molecule microarray binding, fluorescence 635 nm; higher = more signal;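 further: printed compound slides probed with Chrdl2 protein at 4 µg/mL for 1 h at 4 C; score merges 667 nm emission intensity with signal to noise over three replicate slides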
[10] = target: Concanavalin-A (Canavalia ensiformis) (UniProt P02866); experiment: ConA small-molecule binders, primary screen, artefact control for SMM control protein annotation, biochemical, small-molecule microarray, Alexa647 label, 635 nm (AID 1127); settings: ConA-A647 binding fluorescence, higher = more signal;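 further: z combines 667 nm emission intensity with signal-to-noise across three replicate slides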
Concanavalin-A (Canavalia ensiformis), sequence (P02866 whole entry, looked up): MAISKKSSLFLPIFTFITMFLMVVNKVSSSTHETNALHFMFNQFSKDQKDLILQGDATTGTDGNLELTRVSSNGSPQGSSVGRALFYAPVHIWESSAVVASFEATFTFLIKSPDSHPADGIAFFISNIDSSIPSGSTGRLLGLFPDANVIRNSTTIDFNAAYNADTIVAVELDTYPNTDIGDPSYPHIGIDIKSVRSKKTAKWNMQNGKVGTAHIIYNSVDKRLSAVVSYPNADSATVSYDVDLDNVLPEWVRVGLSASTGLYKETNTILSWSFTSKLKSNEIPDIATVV

[11] = anti-His antibody binders, primary screen, artefact control for SMM control protein annotation, biochemical, small-molecule microarray, 635 nm fluorescence (AID 1128); settings: anti-His Alexa647 antibody binding, higher = more signal;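 further: score merges feature fluorescence with signal-to-noise for each printed compound spot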
[12] = test system: Human papillomavirus type 1a E7 protein (residues 1-88); experiment: HPV1a E7 small-molecule binders, primary screen, biochemical, small-molecule microarray, residues 1-88, 635 nm (AID 1129); settings: small-molecule microarray binding, fluorescence 635 nm; higher = more signal
[13] = target: Focal adhesion kinase 1 (Homo sapiens) (UniProt Q05397); experiment: small-molecule microarray binders of FAK, primary screen, biochemical, 635/667 nm fluorescence, BSA, DTT (AID 1130); settings: PTK2 binding, 635 nm fluorescence, higher = more signal;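 further: composite of spot emission at 667 nm and signal to noise over triplicate slides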
Focal adhesion kinase 1 (Homo sapiens), sequence (Q05397 whole entry, looked up): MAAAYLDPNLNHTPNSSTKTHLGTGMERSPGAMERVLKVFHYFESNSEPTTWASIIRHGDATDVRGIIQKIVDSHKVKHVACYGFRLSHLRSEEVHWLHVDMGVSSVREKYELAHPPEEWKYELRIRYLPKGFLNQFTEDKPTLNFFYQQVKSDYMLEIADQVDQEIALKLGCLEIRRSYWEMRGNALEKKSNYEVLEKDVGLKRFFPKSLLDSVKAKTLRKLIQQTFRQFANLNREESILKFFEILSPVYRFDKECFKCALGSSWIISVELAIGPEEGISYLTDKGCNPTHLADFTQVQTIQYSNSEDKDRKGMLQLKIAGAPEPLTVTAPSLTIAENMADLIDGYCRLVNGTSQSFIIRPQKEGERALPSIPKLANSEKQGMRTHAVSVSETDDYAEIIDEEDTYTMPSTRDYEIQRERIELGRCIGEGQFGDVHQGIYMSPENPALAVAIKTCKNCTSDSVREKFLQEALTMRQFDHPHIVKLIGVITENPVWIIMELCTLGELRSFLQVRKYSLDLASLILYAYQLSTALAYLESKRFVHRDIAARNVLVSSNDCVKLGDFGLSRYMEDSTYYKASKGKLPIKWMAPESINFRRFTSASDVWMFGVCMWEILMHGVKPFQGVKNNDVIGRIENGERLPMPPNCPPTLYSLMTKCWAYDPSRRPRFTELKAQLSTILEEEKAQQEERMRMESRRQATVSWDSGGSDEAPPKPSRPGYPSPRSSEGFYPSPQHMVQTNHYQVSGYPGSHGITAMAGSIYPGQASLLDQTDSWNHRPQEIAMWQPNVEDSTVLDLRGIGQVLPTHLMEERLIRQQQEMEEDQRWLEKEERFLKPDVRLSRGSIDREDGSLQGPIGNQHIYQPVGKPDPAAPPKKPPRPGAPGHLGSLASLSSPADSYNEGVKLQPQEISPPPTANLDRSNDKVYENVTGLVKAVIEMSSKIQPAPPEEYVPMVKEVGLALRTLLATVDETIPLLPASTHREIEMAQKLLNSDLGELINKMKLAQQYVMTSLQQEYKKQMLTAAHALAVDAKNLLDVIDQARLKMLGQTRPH

[14] = test system: Fibrinogen (Alexa647-labelled); experiment: fibrinogen binders on compound microarrays, profiling panel, artefact control for SMM control-protein annotation, biochemical, small-molecule microarray, 635/667 nm fluorescence (AID 1131); settings: fibrinogen-A647 binding fluorescence, higher = more signal;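 further: z-score merges 667 nm fluorescence with per-spot signal-to-noise over triplicate slides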
[15] = target: Follistatin (Homo sapiens) (UniProt P19883); experiment: follistatin binders on small-molecule microarrays, primary screen, biochemical, small-molecule microarray, 635/667 nm fluorescence (AID 1132); settings: FST binding, 635 nm fluorescence, higher = more signal
Follistatin (Homo sapiens), sequence (P19883 whole entry, looked up): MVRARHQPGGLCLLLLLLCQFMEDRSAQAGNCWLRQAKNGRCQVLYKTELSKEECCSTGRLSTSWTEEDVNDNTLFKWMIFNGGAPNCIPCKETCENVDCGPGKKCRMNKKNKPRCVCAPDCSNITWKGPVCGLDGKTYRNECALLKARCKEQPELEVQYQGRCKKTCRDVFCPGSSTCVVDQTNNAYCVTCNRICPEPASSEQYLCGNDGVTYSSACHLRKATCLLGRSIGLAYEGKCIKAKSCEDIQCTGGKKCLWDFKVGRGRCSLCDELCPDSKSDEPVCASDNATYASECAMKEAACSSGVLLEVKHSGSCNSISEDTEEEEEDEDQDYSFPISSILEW

[16] = target: Fibroblast growth factor 2 (Homo sapiens) (UniProt P09038); experiment: FGF2 binders on small-molecule microarrays, primary screen, biochemical, small-molecule microarray, 635/667 nm fluorescence (AID 1133); settings: small-molecule microarray binding, FGF2, fluorescence 635/667; higher = more signal
Fibroblast growth factor 2 (Homo sapiens), sequence (P09038 whole entry, looked up): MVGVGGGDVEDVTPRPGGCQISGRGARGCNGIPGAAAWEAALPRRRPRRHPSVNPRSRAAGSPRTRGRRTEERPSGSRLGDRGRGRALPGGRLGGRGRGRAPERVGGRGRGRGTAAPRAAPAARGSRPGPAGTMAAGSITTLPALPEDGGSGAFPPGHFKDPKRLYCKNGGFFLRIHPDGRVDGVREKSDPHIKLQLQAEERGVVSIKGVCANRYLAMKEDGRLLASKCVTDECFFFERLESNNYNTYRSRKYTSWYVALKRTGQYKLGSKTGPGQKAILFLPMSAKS

[17] = mitochondrial membrane potential change in A549 cells, profiling panel, cell-based, JC-1 fluorescence, basal, 24 h, 100 nL (AID 1138); settings: higher = more signal;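 further: A549 lung adenocarcinoma cells under basal conditions with no added stimulus; test concentration not given here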
[18] = test system: Lefty1; experiment: Lefty1 binders on small-molecule microarrays, primary screen, biochemical, small-molecule microarray, 635/667 nm fluorescence (AID 1139); settings: small-molecule microarray binding, fluorescence 635/667; higher = more signal
[19] = test system: wheat germ agglutinin (Triticum aestivum), Alexa647-labelled; experiment: wheat germ agglutinin binders on compound microarrays, profiling panel, artefact control for SMM control-protein annotation, biochemical, small-molecule microarray, 635/667 nm fluorescence (AID 1140); settings: WGA-A647 binding, 635 nm fluorescence, higher = more signal;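 further: score merges 667 nm feature emission with signal to noise over triplicate slides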
[20] = target: Luciferin 4-monooxygenase (Photinus pyralis) (UniProt P08659); experiment: firefly luciferase enzyme inhibitors, primary screen, biochemical, luminescence, purified enzyme, 2006 set (AID 1141); settings: SteadyGlo luminescence, 30 min, higher = more signal, called active from +8 up or from −8 down;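 further: cell-free assay with purified firefly luciferase at 100 ng per well in PBS; test concentration not given here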
Luciferin 4-monooxygenase (Photinus pyralis), sequence (P08659 whole entry, looked up): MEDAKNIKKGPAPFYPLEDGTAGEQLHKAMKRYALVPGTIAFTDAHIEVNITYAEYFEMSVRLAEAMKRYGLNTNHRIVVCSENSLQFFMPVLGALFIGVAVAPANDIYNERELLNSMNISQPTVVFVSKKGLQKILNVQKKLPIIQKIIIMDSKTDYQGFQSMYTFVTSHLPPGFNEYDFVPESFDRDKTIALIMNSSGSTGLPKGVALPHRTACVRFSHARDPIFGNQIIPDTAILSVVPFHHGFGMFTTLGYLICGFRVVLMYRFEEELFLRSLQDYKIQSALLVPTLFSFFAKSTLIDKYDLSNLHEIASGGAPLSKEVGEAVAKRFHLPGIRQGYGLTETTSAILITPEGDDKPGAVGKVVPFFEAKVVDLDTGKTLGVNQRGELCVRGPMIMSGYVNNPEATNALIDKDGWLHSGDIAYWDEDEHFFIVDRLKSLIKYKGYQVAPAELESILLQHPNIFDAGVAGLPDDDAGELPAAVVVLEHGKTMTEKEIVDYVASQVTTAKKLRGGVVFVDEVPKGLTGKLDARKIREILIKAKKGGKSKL

Compound	composite z-score [1]	composite Z-score [2]	composite z-score [3]	composite z-score [4]	composite z-score [5]	composite z-score [6]	composite z-score [7]	composite z-score [8]	composite z-score [9]	composite z-score [10]	composite z-score [11]	composite z-score [12]	composite z-score [13]	composite z-score [14]	composite z-score [15]	composite z-score [16]	z-score [17]	composite z-score [18]	composite z-score [19]	z-score [20]
O=C1C2C=CC(C(O)c3cccc4ccccc34)N(Nc3ccccc3)C2C(=O)N1c1ccccc1 (stereo not given)	0.571	0.739 (inactive)	0.277	0.0312	0.655	2.28	1.47	0.983	0.724	0.89	2.24	1.17	1.99	0.971	1.23	0.729	-0.39	0.576	0.753	-1.05 (inactive)
C=C(CCCC)/C(=C/C[C@@H](OC(=O)c1ccncc1)c1ccccc1OCCO)c1cc(C(=O)OC)ccc1OC	0.865	-0.0662 (inactive)	0.125	-0.0317	0.616	1.28	0.902	1.25	-0.0027	-0.251	2.82	1.22	1.38	0.979	0.549	0.213	3.24	0.444	1	-1.76 (inactive)
C=C(/C(=C/C[C@@H](OC(=O)c1ccncc1)c1ccccc1OCCO)c1cnc2ccccc2c1)C(C)C	0.635	0.718 (inactive)	0.306	0.0002	0.935	1.5	0.497	1.3	1.45	1.19	1.18	0.896	0.204	0.963	1.45	1.87	0.494	1.65	0.869	-1.08 (inactive)
COC(=O)[C@@]1(Cc2ccccc2)[C@H]2c3cc(C(=O)N(C)C)n(Cc4ccc(O)c(OC)c4)c3C[C@H]2CN1C(=O)c1ccccc1	0.955	0.403 (inactive)	0.808	-0.246	0.759	2.17	0.091	0.507	-0.629	1.1	2.42	1.11	1.12	0.418	0.465	-0.875	-1.29	-0.239	-0.0465	1.19 (inactive)
C=C[C@H](C)[C@H](OC(=O)Nc1ccc(SC)cc1)c1ccc(O)c2ccccc12	0.801	-0.53 (inactive)	-0.311	-0.192	0.736	0.518	-0.0167	-0.581	-0.0707	-0.252	0.499	-0.526	0.209	-1.35	1.08	0.162	-1.51	0.192	-0.341	-2.89 (inactive)
CCCCCCC#C[Si](O[C@H](c1ccccc1)c1cn(Cc2cccc(Cl)c2)nn1)(C(C)C)C(C)C	0.31	0.242 (inactive)	-0.0647	-0.104	0.205	0.186	-0.124	0.581	0.141	0.57	1.16	0.696	0.035	0.201	0.363	0.142	1.4	0.234	0.403	0.163 (inactive)
C=CCC(OC(C)=O)[C@@H]1[C@@H](N(Cc2ccc(-c3ccccc3)cc2)C(=O)c2cccc3ccccc23)c2cc(OCCCO)ccc2N1C(=O)c1ccc2ccccc2n1 (stereo not given in full)	0.028	-0.119 (inactive)	0.0306	-0.16	0.212	0.621	0.546	-0.168	0.165	-0.0782	0.952	0.138	0.16	-0.0282	0.374	0.268	1.14	0.565	0.139	-0.658 (inactive)
[N-]=[N+]=NCc1ccccc1[C@H]1OC(c2ccc(OCCCO)cc2)=N[C@@]1(Cc1ccccc1N=[N+]=[N-])C(=O)NCCN1CCOCC1	0.701	-0.514 (inactive)	0.416	0.105	0.751	2.32	-0.0777	1.29	0.263	1.14	2.01	1.27	0.387	0.981	1.27	0.939	1.57	0.631	1.2	-2.69 (inactive)
COC(=O)[C@@]1(Cc2ccc(OC)cc2)[C@H]2c3cc(C(=O)N4CCCC4)n(Cc4ccc(C)o4)c3C[C@H]2CN1C(=O)c1ccccc1	0.963	-0.282 (inactive)	0.74	0.0489	0.614	1.23	0.0793	0.762	-0.425	0.88	0.849	1.2	-0.0727	-0.369	1.09	-0.648	-3.11	-0.211	0.26	-22.4 (active)
CN(C)C(=O)[C@@]1(CCC(=O)OC(C)(C)C)COC(c2ccc(OCCCO)cc2)=N1	0.655	0.142 (inactive)	-0.119	-0.0508	0.841	3.29	0.723	0.502	-1.46	0.673	0.282	1.11	1.63	-0.254	0.625	-0.357	-0.191	-0.235	0.334	0.995 (inactive)
C[C@]12C(=O)N(CCCO)[C@@H]3C(=O)N(c4ccc(Cl)cc4)CC=CC31O[C@@H]1/C=C\CCCOC(=O)C12 (stereo not given in full)	0.309	0.264 (inactive)	-0.305	-0.118	0.883	1.46	0.492	0.518	-1.38	-0.743	2.25	-0.549	0.438	-2.51	-0.804	-1.72	0.202	-0.68	1.13	-0.299 (inactive)
C[N+](C)(C)CCCCNC(=O)[C@H]1C[C@H]2C(=O)NCC(=O)N2[C@H]1c1ccc(O)cc1	-1.48	0.586 (inactive)	0.175	-0.0457	0.568	1.56	1.01	0.852	1.39	1.14	3.01	0.241	-0.169	-0.0907	1.41	1.91	0.244	1.49	-0.287	-0.367 (inactive)
COCCCNC(=O)[C@]1(Cc2ccccc2CN=[N+]=[N-])N=C(c2ccc(OCCCO)cc2)O[C@@H]1c1ccccc1CN=[N+]=[N-]	0.864	0.701 (inactive)	0.364	0.309	0.613	2.28	1.09	1.29	-0.0479	1	2.28	1.2	0.11	0.954	0.701	0.244	1.28	-0.449	1.02	-0.107 (inactive)
COCCCNC(=O)[C@@]1(Cc2ccccc2CN=[N+]=[N-])N=C(c2ccc(OCCCO)cc2)O[C@H]1c1ccccc1N=[N+]=[N-]	0.778	0.397 (inactive)	0.303	0.168	0.421	2.43	0.656	1.02	-0.379	1.04	2.29	1.19	0.543	0.931	1.35	1.18	3.53	0.0538	1.2	-4.87 (inactive)
O=C1OCCC=C[C@H]2OC34C=CCN(Cn5nnc6ccccc65)C(=O)[C@H]3N(CCCCCO)C(=O)[C@@H]4C12 (stereo not given in full)	0.428	0.266 (inactive)	-0.193	-0.114	0.87	0.121	0.686	-0.464	-0.579	-1.55	2.73	-0.476	0.0209	-2.02	-0.862	-0.346	0.427	-0.559	-0.807	-0.245 (inactive)
